This is an account of results in PubChem BioAssay AID651871 (Sanford-Burnham Center for Chemical Genomics, 2012).

Where “and” joins values, the source holds several entries; their conditions need not be identical. Equal values may be shown once.

The test has as its system HL-1. Description: cardiomyocyte survival under oxidative or metabolic stress – cell-based, panel, H9c2 and HL-1, ATP luminescence, set 2, SAR follow-up (AID 651871).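 Note: cells exposed to stressor for 2 h before ATP readout; reference of the scale not given here.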 Particulars: H9c2/HL-1 cardiomyocytes, 2-deoxyglucose stress, with 2-deoxyglucose.
The mark [1] stands for this setting: run 10, at 79 µM (top of the series).

As for `COc1ccc2c(c1OC)C(=O)N1c3ccccc3C(=O)N(Cc3cccc(Cl)c3Cl)C21` (centres undefined), the activity (protection/inhibition) is 33.5% (run 10, at 19.8 µM (top of the series)); 36.7% and -11.3% under setting [1].

Turning to `COc1ccc2nc(-c3cc(OC)c(OC)c(OC)c3)cc(C(=O)NCC(=O)Nc3ccc(C(C)=O)cc3)c2c1`, the activity (protection/inhibition) under setting [1] amounted to 56%.

With `CCOC(=O)c1cccc(NC(=O)CNC(=O)c2cc(-c3cc(OC)c(OC)c(OC)c3)nc3ccccc23)c1`, under setting [1], the activity (protection/inhibition) is 98.6%.
